The panel holds about 83,000 compounds, 20% with a hit somewhere; the sample as a whole holds those more often.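 Activity criterion: percent growth below 10, measured after cells in 96-well plates were exposed to a single compound concentration for 48 hours.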 Unmarked numbers belong to inactive results. The source made the active and inactive calls.
Each compound was assayed on HL-60(TB) leukemia (assay: NCI-60 one-dose screen, 48 h (100 = growth as untreated, 0 = no growth, -100 = all killed)). Conditions: 10 µM unless noted.
With C#CCOc1ccc(-c2csc(NC(=O)C=C)n2)cc1NS(=O)(=O)c1cccc2c(N(C)C)cccc12 the growth was -4.97% (active).
In the case of CCCCCCNC(=O)Oc1ccc(/C(=C(/C)c2ccc(OC)cc2)c2ccc(OCCN3CCCC3)cc2)cc1, the growth is reported as 50.7%.
In the case of COc1ccc(-c2nc3ccc(-c4nnc(SCC(=O)Nc5ccc(C(=O)/C=C/c6ccc(Cl)cc6)cc5)o4)cc3[nH]2)cc1OC, the growth is reported as 88.7%.
For Nn1c(=O)n(-c2cccc(C(F)(F)F)c2)c(=O)c2cc(-c3ccc(F)cc3F)ccc21, the growth was -45.9% (active).
